# MITF inh: inhibitors of human MITF. O75030. AlphaScreen MITF homodimerization, bead proximity signal. inhibition, % at 2.6 µM. 0.91% of 650,000 active. AID 1259374; in the data active = inhibition above about 50%;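 note: 0% = vehicle wells with protein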
# FBW7 activator: human FBW7 E3 ligase activation, primary screen. normalized activity (activation), % at 26.1 µM. AlphaScreen FBW7–phospho-cyclin E peptide binding, activator screen. AID 1259310. 0.13% of 650,000 active; in the data active = normalized activity above about 1.9%;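 note: purified mutant Fbw7 with reduced substrate affinity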
# Target sequence (Q969H0 whole entry, looked up): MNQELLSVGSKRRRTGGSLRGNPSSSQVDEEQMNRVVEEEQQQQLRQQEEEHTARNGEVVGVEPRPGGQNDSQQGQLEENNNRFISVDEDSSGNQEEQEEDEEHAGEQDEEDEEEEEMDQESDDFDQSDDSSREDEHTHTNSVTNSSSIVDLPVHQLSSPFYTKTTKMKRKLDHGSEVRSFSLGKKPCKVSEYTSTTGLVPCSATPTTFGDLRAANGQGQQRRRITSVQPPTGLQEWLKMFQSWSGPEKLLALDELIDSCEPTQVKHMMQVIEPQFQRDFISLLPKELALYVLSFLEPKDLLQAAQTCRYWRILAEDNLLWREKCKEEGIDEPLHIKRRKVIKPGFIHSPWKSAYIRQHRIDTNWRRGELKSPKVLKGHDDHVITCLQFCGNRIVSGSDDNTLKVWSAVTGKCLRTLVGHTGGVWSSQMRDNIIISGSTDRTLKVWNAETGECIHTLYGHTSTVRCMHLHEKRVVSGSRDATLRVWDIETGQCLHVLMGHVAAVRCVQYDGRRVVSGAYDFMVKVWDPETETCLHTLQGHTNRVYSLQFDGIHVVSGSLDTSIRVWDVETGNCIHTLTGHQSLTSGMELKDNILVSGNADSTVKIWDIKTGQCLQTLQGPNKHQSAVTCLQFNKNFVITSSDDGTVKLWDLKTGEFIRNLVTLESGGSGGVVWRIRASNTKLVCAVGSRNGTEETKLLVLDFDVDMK
# TEAD-YAP block: TEAD-YAP interaction inhibition. HEK-TIYL cells, TEAD-Gal4/YAP UAS-luciferase luminescence. inhibition, % at 9.12 µM. 1.4% of 640,000 active. AID 1259422; in the data active = inhibition above about 32%;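 note: 0% = median of test compound wells and 100% = reference inhibitor wells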
# GPR151 ag: activates the human receptor GPR151. 1% of 650,000 active. AID 1508602. PathHunter beta-arrestin GPR151 cells, luminescence. activation, % at 11.2 µM. Q8TDV0; in the data active = activation above about 4.9%;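 note: 0% = median of compound wells and 100% = cells with positive control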
# MITF inh conf: confirmation of human MITF inhibitors. shares compounds with MITF inh. 16% of 4,700 active. inhibition, % at 2.6 µM. AlphaScreen MITF homodimerization, biotin/His-MITF beads;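 active = inhibition above a cutoff derived from the DMSO control wells, cut at about 28% in these data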;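 note: 0% = MITF dimer wells with DMSO only; inhibitors lower the bead chemiluminescence by keeping MITF from dimerizing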
# AS interf DR: AlphaScreen optical interference, dose response counter-screen; IC50, µM; 6% of 480 active; AlphaScreen optical interference counterscreen, cell-free; shares compounds with MITF inh; call rule not given here
# AS interf ctr: AlphaScreen optical interference, counter-screen; LysRS AlphaScreen counterscreen, signal interference, triplicate; 7.6% of 4,700 active; inhibition, % at 2.6 µM; shares compounds with MITF inh; AID 1259376;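 active = inhibition above a cutoff derived from the DMSO control wells, cut at about 30% in these data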
# Starred values were filed as active, the others as inactive; nt = not tested or not shown. The list is not random: actives were taken first. Their share in the collection is about 3.5%.
SMILES,MITF inh,FBW7 activator,TEAD-YAP block,GPR151 ag,MITF inh conf,AS interf ctr,others
Cc1cc(Br)ccc1OCCOCCN1CCN(C)CC1,57*,0,-7,1,-1,2,
COc1ccc(Br)cc1CN1CCN(C(=O)c2cccc(Cl)c2)CC1,53*,0,-2,-1,-2,12,
O=C(Nc1ccc2[nH]ncc2c1)C1CCN(C(=O)[C@@H](O)COc2ccc(Br)cc2)C1 (some centres undefined),5,0,-2,1,nt,nt,
Cc1ccc(C2CC(c3ccc4c(c3)OCO4)Nc3nnnn32)cc1 (centres undefined),6,0,10,0,nt,nt,
CC(=O)NC1=NC(=O)/C(=C\c2ccc(Br)o2)S1,77*,0,-8,0,67*,12,AS interf DR=>6.5
CCc1cccc(OCCCNC(C)CC)c1 (centres undefined),82*,0,12,-1,14,8,
O=S(=O)(c1ccc2ccccc2c1)N1CCC(N2CCN(Cc3ccccc3)CC2)CC1,57*,0,11,-2,6,15,
Cc1ccc(NC(=O)CC2NCCNC2=O)cc1C (centres undefined),72*,1,-14,0,7,21,
CCOc1ccc(CCN2CNc3c(C(=O)OC)cnn3C2)cc1,-4,0,2,1,nt,nt,
COc1ccc(CN2CCN(Cc3ccccc3C)CC2)cc1OC,62*,0,10,-1,5,14,
CCOC(=O)CC1C(C(=O)OCC)=[N+]([O-])OC1C(=O)OCC (centres undefined),64*,0,0,0,22,19,
CCOc1ccc(S(=O)(=O)NC2CCCCC2)cc1-c1nc2c(C(C)(C)C)nn(C)c2c(=O)[nH]1,77*,0,-3,-1,9,10,
CC1CN(Cc2ccc(F)cc2F)CC(C)O1 (centres undefined),65*,0,-3,0,0,9,
CN1C(=O)/C(=C2\SC(=Nc3ccc(F)cc3)NC2=O)c2cc(Br)ccc21,51*,0,1,2,3,-9,
NS(=O)(=O)c1ccc(NC(=S)Nc2ccc(F)cc2)cc1,9,0,1,-1,nt,nt,
c1ccc(-c2cc(N3CCOCC3)nc(-c3ccccn3)n2)nc1,113*,-1,45*,-1,117*,100*,
COc1cc(OC)cc(C(=O)N2CCN(Cc3ccccn3)CC2)c1,57*,0,-6,-1,15,18,
CC(=O)c1ccc(NC(=O)CN2CCC(c3nc4ccccc4[nH]3)CC2)cc1,6,0,-1,1,nt,nt,
COCC1=C(C(=O)OC)C(c2ccccc2Br)C(C#N)=C(N)O1 (centres undefined),1,0,-6,-1,nt,nt,
CC(C)=C1C2CC2C2C(C(=O)O)C12 (centres undefined),60*,0,15,-1,-3,5,
N#CCCN(C1CCCCC1)S(=O)(=O)c1ccc(-c2ccc([N+](=O)[O-])cc2)cc1,7,0,12,2,nt,nt,
OCCN1CCN(c2cc(-c3ccccc3F)nc(-c3cccnc3)n2)CC1,-5,0,5,1,nt,nt,
CCOC(=O)c1[nH]ncc1[C@@H]1C[C@H]2CN(C3CCN(C)CC3)C(=O)[C@]23CCCN13,1,0,-2,-2,nt,nt,
COc1ccc(Br)cc1CN1CCN(S(=O)(=O)c2ccc(F)cc2)CC1,59*,0,9,-1,1,11,
Cc1ccc(OCCN2CCCCC2)c([N+](=O)[O-])c1,64*,0,-7,2,19,14,
SMILES,MITF inh,FBW7 activator,TEAD-YAP block,GPR151 ag,MITF inh conf,AS interf ctr,others
COc1ccc(NCc2ccc(O)c3ncccc23)c(OC)c1,75*,-1,8,-1,46*,89*,
COc1cccc(CN2CCC(N3CCN(c4ccccc4)CC3)CC2)c1OC,56*,0,5,0,-9,-3,
COc1cc2nc(CN(C)Cc3nccs3)nc(N)c2cc1OC,73*,0,5,1,48*,100*,
O=C(CSc1cccc[n+]1[O-])N1CCC(Cc2ccccc2)CC1,-11,0,-1,1,nt,nt,
OCCN1CCN(c2cc(-c3ccccc3F)nc(-c3ccccc3)n2)CC1,53*,0,7,1,16,13,
COc1cc(NC(=S)N2CCCCC2CO)cc(OC)c1 (centres undefined),13,0,1,0,nt,nt,
O=C(C1CCCN(Cc2cccc([N+](=O)[O-])c2)C1)N1CCCCCC1 (centres undefined),69*,0,5,0,13,16,
COCC(=O)NNC(=O)Nc1cccc([N+](=O)[O-])c1,-1,0,0,-1,nt,nt,
COc1ccccc1N=C(NN)c1ccc2ccccc2n1,10,0,-32,0,nt,nt,
CC(C)NC(=O)Cn1nc2c3ccccc3nc(C3CC3)n2c1=O,4,0,-1,2,nt,nt,
CCN1CCN(CCCOc2cccc(C)c2C)CC1,67*,0,2,0,9,8,
Fc1ccccc1OCCN1CCN(Cc2ccccc2)CC1,73*,0,-12,2,2,-5,
O=c1cc(CO)oc(C(Nc2cccc(F)c2)c2ccccn2)c1O (centres undefined),12,0,4,3,nt,nt,
CC1=C(C(=O)OC2CCCCC2)C(c2ccc(OCc3ccccc3)cc2)NC(=O)N1 (centres undefined),55*,0,3,-1,3,11,
O=[N+]([O-])c1ccccc1S(=O)(=O)N1CCN(Cc2cccnc2)CC1,74*,0,-13,-1,15,19,
Cc1ccc2c(c1)cc1c(=O)n(CC(=O)NCCN3CCOCC3)nc(C)n12,13,0,-10,0,nt,nt,
Cc1cc(Nc2ccccc2)n(-c2ccc([N+](=O)[O-])cc2)n1,13,0,-3,0,nt,nt,
O=C(CN1CCN(Cc2nc(-c3ccco3)cs2)CC1)N1CCCC1,60*,-1,-4,0,9,5,
c1ccc(Oc2cccc(CN3CCN(Cc4ccccn4)CC3)c2)cc1,75*,0,2,-1,-5,5,
CCN(C(=O)CCl)c1nc(-c2ccc(Cl)cc2)cs1,5,0,-26,1,nt,nt,
OC[C@H]1OC([S-])[C@H](O)[C@@H](O)[C@@H]1O.[Au+] (some centres undefined),86*,0,15,0,73*,0,AS interf DR=>6.5
O=C(NCc1ccc(N2CCCC2=O)cc1)c1ncoc1-c1ccc(F)cc1,-6,0,-13,0,nt,nt,
N#Cc1ccc(OCC(O)CN2CCN(CCOc3ccccc3)CC2)cc1 (centres undefined),81*,0,-3,-1,2,9,
O=C(CCN1C(=O)c2ccc([N+](=O)[O-])cc2C1=O)Nc1cc(Cl)ccc1O,4,0,2,0,nt,nt,
Cc1ccc(-n2c(-c3ccncc3)n[nH]c2=S)cc1,-5,0,11,-1,nt,nt,
C=CCn1c(=O)n(Cc2ccco2)c(=O)c2c3c(sc21)CCCC3,8,0,8,2,nt,nt,

# Screening results as filed in PubChem BioAssay.
